# In PubChem BioAssay (EPA / NIEHS):
# Several values for one entry are separate records, joined by “and”; a condition that tells them apart may be missing. Identical values can stand only once. Some structures have more than one record in an assay (separate samples or runs), and their calls can disagree. Activity calls are given as the source filed them. Rule for the calls: active = hit-call score of the fitted dose curve at least 0.9, where 1 is the maximum; inactive = score below 0.9.
# Test: CCTE_Shafer_MEA_dev_mutual_information_norm: CCTE's Neural Network Formation Assay for Mutual Information Normalization, Shafer Lab (AID 2284091);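 for AC50: potency is for a decrease in mutual information relative to DMSO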
# Experimental: CCTE_Shafer_MEA_dev assay is conducted using Axion Biosystems 48 well microelectrode array (MEA) plates and Maestro recording system. Each well of the MEA plate contains a grid of 16 microelectrodes embedded in the culture surface. Electrically active cells, such as neurons, can be cultured over the electrodes, and electrical activity in these cells can be recorded extracellularly. The spontaneous firing of neurons is captured from each electrode on a microsecond timescale providing both temporally and spatially precise data. […] The CCTE_Shafer_MEA_dev assay uses primary cultures of rat cortical neurons. Recordings are made on days post-plating 5, 7, 9 and 12. As these cultures mature over time, neural networks develop functional activity and form cohesive networks in which electrical activity can be highly coordinated. CCTE_Shafer_MEA_dev_mutual_information_norm is 1 of 19 assay components of the CCTE_Shafer_MEA_dev assay. It is a measure of shared information between electrodes during a recording in a microelectrode array (MEA) using Axion Biosystems Maestro 768 channel amplifier with the AxIS adaptive spike detector. To collapse across multiple recordings made on days post-plating 5, 7, 9 and 12, the trapezoidal area-under-the-curve of the component is calculated.Data from the assay component CCTE_Shafer_MEA_dev_mutual_information_norm was analyzed into 1 assay endpoint. This assay endpoint, CCTE_Shafer_MEA_dev_mutual_information_norm, was analyzed in the negative analysis fitting direction relative to DMSO as the negative control and baseline of activity. Using a type of functional reporter, gain or loss-of-signal activity can be used to understand electrical activity.
# On the day prior to culture, each well was coated thoroughly with 150 uL of 0.05% polyethyleneimine (PEI, Sigma Cat P3143) in 50 mM HEPES (Sigma Cat H7523) at a pH of 8. The plate was incubated at 37C for one hour. PEI was rinsed out with 500 uL of sterile water three times. Plates were stored at 4C until the day of culture. This culture was plated at a seeding density of 1.5 x 10^5 cells/well on a 48-well MEA plate, prepared as described above. Cells were administered via a 25 uL media/laminin ([…]; Sigma Cat L2020-1MG) drop directly onto the microelectrode array, as adding the cells with the laminin results in better attachment than pre-coating with laminin. After 2 hours, an additional 475 uL of cortical media was added and the cells returned to the incubator. Exposure starts at day 0 of plating and is continued over twelve days of network development until the experiment is terminated. Cells are fed with fresh medium on DIV 5 and 9, following the recordings on those days. The entire volume of media in the well is exchanged and any vehicle or compound treatment is renewed. Complete details are found in OP-NHEERL/ISTD/SBB/TJS/2015-03-r0 (available on request, email shafer.tim@epa.gov). Measurement of the electrical activity is non-invasive, and recordings can be made from the same plate over multiple different days of the culture. In cortical neurons, this allows for the measurement of extracellular action potentials over the period during which networks form in the MEA plate.
Structure (SMILES),outcome,AC50
CCCCOC(=O)c1ccccc1C(=O)OCc1ccccc1,inactive,
Clc1ccc(C(c2ccc(Cl)cc2)C(Cl)(Cl)Cl)cc1,,971 nM (active) and 2.52 µM (active)
Clc1ccc(C(c2ccc(Cl)cc2)C(Cl)Cl)cc1,,2.01 µM (active)
O=P(OCCCl)(OCCCl)OCCCl,inactive,
[O-][Cl+]O,inactive,
CNC(=O)Oc1cccc2c1OC(C)(C)C2,inactive,
Nc1cc(Cl)cc(C(=O)O)c1Cl,inactive,
C1=Cc2cccc3cccc1c23,inactive,
COP(=S)(OC)SCN1C(=O)c2ccccc2C1=O,inactive,22.7 µM (active)
ClC1=C(Cl)C2(Cl)C3C(Cl)C=CC3C1(Cl)C2(Cl)Cl (stereo unspecified),,1.52 µM (active)
CCNS(=O)(=O)C(F)(F)C(F)(F)C(F)(F)C(F)(F)C(F)(F)C(F)(F)C(F)(F)C(F)(F)F,,2.98 µM (active) and 2.72 µM (active)
CCC[CH2][Sn]([Cl])([CH2]CCC)[CH2]CCC,,0.0231 µM (active)
CN(C)[C@@H]1C(=O)C(C(N)=O)=C(O)[C@@]2(O)C(=O)C3=C(O)c4c(O)cccc4[C@@](C)(O)[C@H]3C[C@@H]12,inactive,
[Cl-].[Cl-].[Hg+2],inactive,
OCCOCCO,inactive,
CC(C)COC(=O)c1ccccc1C(=O)OCC(C)C,,22.2 µM (active)
ClC1=C(Cl)[C@]2(Cl)[C@H]3[C@H]([C@@H]4C=C[C@H]3C4)[C@@]1(Cl)C2(Cl)Cl,,0.909 µM (active)
CC(C)(O)c1cnn2c(-c3ccc(F)c(-c4c(F)cccc4C#N)c3)cnc2n1,,0.191 µM (active)
CC(C)(C)C(O)(CCc1ccc(Cl)cc1)Cn1cncn1 (stereo unspecified),,2.24 µM (active)
COC(=O)Nc1nc2ccccc2[nH]1,,5.19 µM (active)
